Compound activity as filed in PubChem BioAssay.
GLD-1 RNA inh: GLD-1/TGE RNA complex disruptors, primary screen, biochemical, fluorescence polarization. inhibition, % at 5.96 µM. purified GLD-1 + fluorescein TGE RNA. AID 2280, 2010. Female germline-specific tumor suppressor gld-1 (Caenorhabditis elegans), Q17339. 0.44% of 320,000 active;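 active means percent inhibition above a per-plate cutoff, the plate mean of test compounds plus 3 SD, cut at about 30% in these data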;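 further: 0% = DMSO wells with GLD-1 and probe and 100% = wells lacking GLD-1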
EBV gp42 block: Epstein-Barr virus gp42 inhibitors, primary screen, biochemical, uHTS, fluorescence polarization; Glycoprotein 42 (Epstein-Barr virus (strain AG876)), Q1HVG2; Fluorescence polarization binding assay, mP read-out; inhibition, % (tested at 21.74 µM); 0.42% of 220,000 active; in the data active means inhibition above about 50%
MEX-5 binding: MEX-5 zinc finger RNA-binding disruptors – biochemical, C. elegans, fluorescence polarization, MLPCN library, primary screen; Zinc finger protein mex-5 (Caenorhabditis elegans), Q9XUB2; MEX-5/FITC-TCR2 RNA binding; active compounds read low; activity score (negative = inhibition of binding), % at 10 µM; 0.38% of 300,000 active;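 active means inhibition past about -25% in most replicates, and total fluorescence under double the plate's negative control median, limit read from the data; inconclusive means replicates evenly split on the limit, or fluorescence at least double controls; inactive means too little inhibition in most replicates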;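 further: 0% = DMSO and -100% = 5 µM competing unlabeled TCR2 RNA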
eLon inh: inhibitors of E. coli Lon protease, primary screen, biochemical, fluorescence polarization; purified E. coli Lon protease; inhibition, % at 7.94 µM; 0.42% of 360,000 active; AID 602123, 2011; in the data active means inhibition above about 13%, passing the limit was not always enough;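 further: 0% = enzyme with probe and DMSO and 100% = no enzyme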
Target sequence (P0A9M0 whole entry, looked up): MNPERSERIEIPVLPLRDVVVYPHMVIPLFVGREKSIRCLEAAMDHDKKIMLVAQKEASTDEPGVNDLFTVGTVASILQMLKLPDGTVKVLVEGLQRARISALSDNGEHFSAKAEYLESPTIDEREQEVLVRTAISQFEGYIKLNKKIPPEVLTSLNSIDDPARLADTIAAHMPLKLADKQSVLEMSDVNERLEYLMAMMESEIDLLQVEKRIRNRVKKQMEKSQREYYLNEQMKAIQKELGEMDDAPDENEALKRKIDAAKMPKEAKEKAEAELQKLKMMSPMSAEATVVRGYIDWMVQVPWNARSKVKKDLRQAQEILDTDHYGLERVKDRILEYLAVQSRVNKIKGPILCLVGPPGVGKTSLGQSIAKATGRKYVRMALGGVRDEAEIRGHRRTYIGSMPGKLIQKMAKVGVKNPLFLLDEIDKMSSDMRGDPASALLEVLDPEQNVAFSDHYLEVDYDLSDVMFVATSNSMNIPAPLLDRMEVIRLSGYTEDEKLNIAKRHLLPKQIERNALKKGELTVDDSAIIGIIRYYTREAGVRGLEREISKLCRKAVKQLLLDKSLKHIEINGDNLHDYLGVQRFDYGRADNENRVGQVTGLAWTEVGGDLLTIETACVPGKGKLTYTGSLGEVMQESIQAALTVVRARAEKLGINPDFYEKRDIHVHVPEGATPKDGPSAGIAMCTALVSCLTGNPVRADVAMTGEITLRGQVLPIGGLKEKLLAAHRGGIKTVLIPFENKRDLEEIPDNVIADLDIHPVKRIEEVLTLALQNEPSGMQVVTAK
Bcl-xL primary: inhibitors of human Bcl-xL, primary screen, biochemical, fluorescence polarization, HTS. Bcl-2-like protein 1 (Homo sapiens), Q07817. 0.7% of 320,000 active. inhibition, % at 10.9 µM. GST-Bcl-xL / FITC-Bim BH3 peptide fluorescence polarization;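 active means inhibition above the mean of all tested compounds plus 3 SD, cutoff set per campaign, cut at about 30% in these data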;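 further: 0% = DMSO wells and 100% = unlabeled Bim-BH3 peptide competitor; inhibitors lower millipolarization by displacing the labeled peptide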
MCL1 BIM primary: inhibitors of MCL1 binding to BIM-BH3, primary screen, biochemical, fluorescence polarization | Induced myeloid leukemia cell differentiation protein Mcl-1 (Homo sapiens), Q07820 | inhibition, % at 10.9 µM | AID 2057, 2009 | 0.68% of 320,000 active | GST-MCL1 / FITC-Bim-BH3 fluorescence polarization;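 active means inhibition above the mean inhibition of all tested compounds plus 3 SD, set per campaign, cut at about 40% in these data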;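 further: 0% = DMSO wells and 100% = unlabeled Bim-BH3 peptide control; higher means more loss of mP so more displacement of Bim peptide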
Bcl-xL conf: Bcl-xL inhibitors blocking Bim BH3 binding, confirmation, counter-screen for MCL1 inhibitor project, biochemical, fluorescence polarization; shares compounds with MCL1 BIM primary; GST-Bcl-xL / FITC-Bim BH3 peptide FP binding; inhibition, % at 10.9 µM; 54% of 1,700 active;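 active means inhibition above a cutoff equal to the mean inhibition of all tested compounds plus 3 SD, cut at about 30% in these data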;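 further: 0% = DMSO wells and 100% = unlabeled Bim BH3 control peptide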
MCL1 BIM confirm: inhibitors of MCL1 binding to BIM-BH3, confirmation, biochemical, fluorescence polarization, triplicate. shares compounds with MCL1 BIM primary. inhibition, % at 10.9 µM. AID 2168, 2009. 61% of 1,700 active. GST-MCL1 / FITC-Bim-BH3 fluorescence polarization;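 active means inhibition above the average of all tested compounds plus 3 SD, cut at about 40% in these data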;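 further: 0% = DMSO wells and 100% = unlabeled Bim-BH3 control peptide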
GLD-1 TGE cf: GLD-1/TGE RNA binding inhibitors, retest, confirmation, biochemical, fluorescence polarization, triplicate; shares compounds with GLD-1 RNA inh; GLD-1/FL-TGE RNA fluorescence polarization; inhibition, % at 5.96 µM; 10% of 550 active;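 active means average inhibition across triplicates above the hit cutoff set in the primary screen, cut at about 32% in these data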;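 further: 0% = GLD-1 with RNA probe and DMSO and 100% = wells lacking GLD-1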
E coli Lon conf: E. coli Lon protease inhibitor retest, confirmation, biochemical, fluorescence polarization; shares compounds with eLon inh; AID 602230, 2012; inhibition, % at 7.94 µM; 31% of 1,400 active; purified E. coli Lon; in the data active means inhibition above about 16%;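 further: 0% = enzyme with probe and DMSO and 100% = no enzyme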
* hit, by the source's call; ? = inconclusive; . = not tested or not shown; + = active, no number; ! = repeats disagree. This is a sample that favours compounds with a hit; in the whole collection about 1.4% have one here.

SMILES | GLD-1 RNA inh | EBV gp42 block | MEX-5 binding | eLon inh | Bcl-xL primary | MCL1 BIM primary | Bcl-xL conf | MCL1 BIM confirm | E coli Lon conf | others
Cc1ccc[n+](-c2nc([O-])sc2C=O)c1 | 156* | 142* | . | 92* | 173* | + | 169* | + | 148*
COc1ccc(/C(C)=N/NC(=O)CNC(=O)/C=C\c2ccco2)cc1 | 1 | 2 | 2 | -1 | 0 | 3 | . | . | .
O=C(COc1cccnc1[N+](=O)[O-])Nc1ncc(Cl)cc1Cl | 31 | . | . | 18* | 64* | 78* | 61* | 98* | -4
CC(=O)N/N=C/c1cc(C)n(-c2ccc(Br)cc2)c1C | -1 | 9 | 0 | -5 | 3 | -2 | . | . | .
Cc1cc(=O)oc2c(CN3CCC(C)CC3)c(O)c(Cl)cc12 | 119* | 72* | -40* | 25* | 105* | 142* | 80* | 113* | 39*
Cc1ccc(C2C(C(=O)c3cccs3)=C(O)C(=O)N2c2nnc(C)s2)cc1 (stereo not given) | 101* | 123* | -67* | 29* | 96* | 86* | 123* | 143* | 61*
CC(=O)NNc1cc(N2CCOCC2)nc(N2CCOCC2)n1 | -30 | -8 | 4 | -14 | 0 | -7 | . | . | .
COc1ccccc1-n1nnnc1SC(C)C(=O)NC1CCCC1 (stereo not given) | -8 | . | -2 | 1 | 0 | 3 | . | . | .
O=c1[nH]nc(CNc2ccc(O)cc2)c2ccccc12 | 89* | 6 | -52* | 51* | 79* | 76* | 51* | 41* | -11
CCCC1=Nc2cc(C(=O)N3CCC(C(=O)OCC)CC3)ccc2Sc2ccccc21 | 10 | . | 0 | -4 | 4 | -3 | . | . | .
CCNc1cc(O)ccc1C | 137* | . | . | 117* | 138* | 164* | 73* | 85* | 89*
CC(=O)c1ccc2noc(-c3ccc(F)cc3)c2c1 | 110* | 95* | -15 | 16* | 98* | 98* | 82* | 103* | 58*
O=[N+]([O-])c1cccc(C(=S)N2CCN(c3ccc(F)cc3)CC2)c1 | 20 | 15 | 0 | 56* | 38* | 51* | 22 | 14 | 1
CCCCC(=O)Nc1ccc(Cl)cn1 | 6 | -21 | 0 | -3 | 4 | 4 | . | . | .
Cc1ccc(S(=O)(=O)N2CCOCC2)cc1NC(=O)COC(=O)Cc1ccccc1 | 9 | . | . | 5 | . | . | . | . | .
O=Cc1ccc2noc(-c3ccc(F)cc3)c2c1 | 103* | 151* | ? | 20* | 101* | 106* | 123* | 163* | 110*
COc1ccc(OCC(=O)Nc2ccc(NC(=O)c3ccccc3Cl)c(OC)c2)cc1 | 4 | . | -1 | 6 | 3 | 4 | . | . | .
CCOc1cc2[nH]c(=S)n(CCC(=O)NC3CCCCC3)c(=O)c2cc1OCC | . | . | . | -16 | . | . | . | . | .
COc1ccc(-c2cc3c(=O)n(CC(=O)NCc4cccnc4)ncn3n2)cc1 | 7 | . | 0 | 3 | -2 | 0 | . | . | .
O=C(CCN1C(=O)C2CC=C(Cl)CC2C1=O)N1CCCCC1 (stereo not given) | 58* | 13 | -41* | 29* | 54* | 56* | 56* | 66* | 52*
O=C(O)c1[nH]c2ccccc2c1C(c1cc(Cl)cc([N+](=O)[O-])c1O)c1c(C(=O)O)[nH]c2ccccc12 | 9 | . | -61* | 28* | 12 | 51* | 10 | 27 | 19*
Cc1c(NC(=O)N(C)c2ccccc2)c(=O)n(-c2ccccc2)n1C | -4 | . | -4 | -5 | 0 | 16 | . | . | .
O=C1c2ccccc2C(=O)c2c1cccc2N(CCO)CCO | 46* | . | -42* | 27* | 72* | 65* | 58* | 77* | 20* | GLD-1 TGE cf=50*
CC(Nc1cccc2ccccc12)C(=O)N/N=C/c1ccc([N+](=O)[O-])cc1 (stereo not given) | 6 | 13 | -2 | -3 | 0 | 11 | . | . | .
O=C(O)c1[nH]c2ccccc2c1C(c1ccccc1)c1c(C(=O)O)[nH]c2ccccc12 | 6 | . | -4 | -6 | 7 | 11 | . | . | .
O=C1C(Br)=Cc2cccc3cccc1c23 | 83* | 116* | -10 | 68* | 116* | 135* | 97* | 133* | 57*
COc1[nH]c(/N=C/c2ccccc2)c(C#N)c1C#N | 159* | 39 | -59* | 149* | 160* | 194* | 50* | 40* | 8
C#CCN1c2ccccc2Sc2cccnc21 | 93* | . | -11 | 165* | + | + | 27 | 39 | 21*
OC(c1ccc(F)cc1)c1nc(-c2cnc3ccccc3c2)cs1 (stereo not given) | . | . | . | -8 | . | . | . | . | .
CCCCC1OC23CCCCC2C(C#N)(C(=N)O3)C1(C#N)C#N (stereo not given) | 54* | -33 | 1 | 25* | 78* | 78* | 14 | 27 | 0 | GLD-1 TGE cf=-6
